The nature of assay [1]: NCI Yeast Anticancer Drug Screen. Data for the rad50 strain (AID 155).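 Also: 0% = growth of vehicle-only cultures of the same strain.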 The note with it: S. cerevisiae rad50 strain growth inhibition; at 50.0 µM; hits give high values. The method, boiled down: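 A DNA repair-deficient yeast mutant serves as the test organism; compound-induced growth inhibition is calculated against vehicle-treated cells.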
A short description of assay [2]: NCI Yeast Anticancer Drug Screen. Data for the mec2-1 strain (AID 157). The note with it: S. cerevisiae mec2-1 strain, at 50.0 µM, hits give high values. The method, boiled down: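 Test agents were screened against the mec2-1 yeast strain, with defined DNA repair or cell cycle alteration. Growth was scored as inhibition against vehicle-only controls.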
Assay [3] can be described thus: NCI Yeast Anticancer Drug Screen. Data for the sgs1 mgt1 strain (AID 161).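 Also: 0% = growth of cultures given vehicle only.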 The note with it: S. cerevisiae sgs1 mgt1 strain, at 50.0 µM, hits give high values. In a few lines:
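Genetically altered yeast, compound exposure, growth inhibition relative to vehicle.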

Assay [4] can be described thus: NCI Yeast Anticancer Drug Screen. Data for the cln2 rad14 strain (AID 165).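 Also: 0% = growth equal to vehicle treated cultures.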 The note with it: S. cerevisiae cln2 rad14 strain, at 50.0 µM, hits give high values. In a few lines:
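Growth of compound-exposed yeast (cln2 rad14 genotype) measured and expressed as inhibition relative to vehicle.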

A short description of assay [5]: NCI Yeast Anticancer Drug Screen. Data for the bub3 strain (AID 167). Particulars: S. cerevisiae bub3 mutant strain, at 50.0 µM, hits give high values. In a few lines: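 Inhibition values come from growth of compound-treated mutant yeast normalised to vehicle-treated controls.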
Assay [6] in a line: NCI Yeast Anticancer Drug Screen. Data for the mlh1 rad18 strain (AID 175). The note with it: S. cerevisiae mlh1 rad18 strain growth inhibition; at 50.0 µM; hits give high values. In a few lines:
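In this whole-cell yeast screen, a strain with altered DNA damage repair is challenged with compound, and its growth is measured against matched vehicle-treated controls.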

Each structure is given as a SMILES string. About 79,000 compounds went through this panel and 15% of them were active in at least one assay; those are over-represented in the sample as a whole. Unmarked numbers belong to inactive results. Calls of active or inactive are those of the source. Rule as the data show it: active = growth inhibition above about 70%; inactive = the rest.

For `O=NN(CCCl)C(=O)N(C1CCCCC1)C1CCCCC1`, the growth inhibition in assay [1] is 8.5%; in assay [2] it was -3.95%; in assay [3] it was 12.1%; in assay [4] it was 3.35%; in assay [5], 5%; in assay [6], 27.7%.

Take `C=CCNC(=S)/N=C\c1c(C)[nH]n(-c2ccccc2)c1=O`: the growth inhibition is -23.8% in assay [1]; -27.2% in assay [2]; -24.6% in assay [3]; -17.6% in assay [4]; -17.6% in assay [5]; -5.7% in assay [6].

As for `CN=C1Nc2ccc(Cl)cc2C(c2ccccc2)=NN1C`, the growth inhibition is 10% in assay [1]; -19.4% in assay [2]; 2.9% in assay [3]; 11.3% in assay [4]; 6.85% in assay [5]; -12.6% in assay [6].

Take `Cc1ccc2c(c1)c1ccc3c(c1n2C)C(=O)C=CC3=O`: the growth inhibition is 3.25% in assay [1]; 30.7% in assay [2]; 74.8% (active) in assay [3]; 2.55% in assay [4]; 62.6% in assay [5]; 74% (active) in assay [6].

Consider `CSc1nc(COC(=O)NC(C)C)c(COC(=O)NC(C)C)n1Cc1ccccc1`, for which the growth inhibition in assay [1] is 2.45%; in assay [2], 3.7%; in assay [3], 1.35%; in assay [4], 1.65%; in assay [5], 5.4%; in assay [6] it was 2.5%.

`CCOC(=O)c1cnc(N)nc1N`: the growth inhibition in assay [1] is 6.35%; in assay [2], -16.1%; in assay [3], -6.3%; in assay [4] it was -88.3%; in assay [5] it was -8.3%; in assay [6], 24.1%.

Regarding `S=C1N=C(Cl)C2(NN1)c1ccccc1-c1ccccc12`, the growth inhibition in assay [1] was 17.9%; in assay [2], -16.1%; in assay [3], -1.15%; in assay [4] it was -14.5%; in assay [5] it was -11.7%; in assay [6], 32%.

On to `COc1ccc(-n2c(C)nc3c(cnn3C3OC(CO)C(O)C3O)c2=O)cc1` (stereo unspecified), for which the growth inhibition in assay [1] is 16.2%; in assay [2], -5.6%; in assay [3], -15.1%; in assay [4] it was -4.15%; in assay [5], -1.9%; in assay [6] it was 11.2%.

On to `CN(C)CCCCCCNCCC#N`, for which the growth inhibition in assay [1] was 21.2%; in assay [2], -27.8%; in assay [3], -8.4%; in assay [4], -8.85%; in assay [5] it was -28.4%; in assay [6], -1.6%.

For the compound `O=C(O)c1cccc2c1-c1ccc(NC(=O)C(Cl)Cl)cc1C2=O`, the growth inhibition in assay [1] is 31%; in assay [2] it was -1.65%; in assay [3], -6.85%; in assay [4], -5.7%; in assay [5], 16.1%; in assay [6], 12.1%.

In the case of `O=C(c1ccccc1)N1OCCCc2ccccc21`, the growth inhibition is 17.5% in assay [1]; 7.9% in assay [2]; 19.2% in assay [3]; 2.7% in assay [4]; 13.3% in assay [5]; 20.4% in assay [6].

In the case of `CCCCCCC(O)C/C=C\CCCCCCCC(=O)O` (stereo unspecified), the growth inhibition in assay [1] was -14%; in assay [2] it was -3.7%; in assay [3] it was -30.9%; in assay [4] it was 62.9%; in assay [5] it was -9.2%; in assay [6], -15.9%.

Consider `Cc1cc2nc(-c3ccccn3)c(-c3ccccn3)nc2cc1C`, for which the growth inhibition in assay [1] was 2.05%; in assay [2], -18.9%; in assay [3], 6.9%; in assay [4] it was 20.1%; in assay [5], -7.75%; in assay [6], 21.4%.

For the compound `CCCCC(=O)CCC(=O)O`, the growth inhibition in assay [1] was 9.7%; in assay [2] it was 11.6%; in assay [3], 4.95%; in assay [4] it was 13.8%; in assay [5], 9.7%; in assay [6] it was 12.7%.

On to `O=[N+]([O-])c1ccccc1C=Nc1ccc2nc(SCc3ccccc3)sc2c1`, for which the growth inhibition in assay [1] was 8.15%; in assay [2], 3.65%; in assay [3], 3.95%; in assay [4], 0.7%; in assay [5], -4%; in assay [6], -16.8%.

Regarding `Clc1cccc2c(SCCCCCSc3c4ccccc4nc4c(Cl)cccc34)c3ccccc3nc12`, the growth inhibition was -3.45% in assay [1]; -8.9% in assay [2]; -22.4% in assay [3]; -33.5% in assay [4]; -23.9% in assay [5]; -24.6% in assay [6].

For the compound `Nc1c(OCc2ccccc2)cccc1C(=O)O`, the growth inhibition in assay [1] was -7.1%; in assay [2], -9.5%; in assay [3], 10.9%; in assay [4] it was -47.5%; in assay [5], -40.5%; in assay [6], -12.2%.

In the case of `NCCNC(=O)c1ccccc1`, the growth inhibition in assay [1] was -6.5%; in assay [2], 1.8%; in assay [3], 0.75%; in assay [4], 17.3%; in assay [5] it was -7.95%; in assay [6], 4.65%.

As to `CC(=O)c1ccccn1`, the growth inhibition was -8.7% in assay [1]; -31.4% in assay [2]; -13.8% in assay [3]; -7.3% in assay [4]; -22.8% in assay [5]; -26.6% in assay [6].

Consider `COc1cccc(-c2nnc(-c3cccc(OC)c3)o2)c1`, for which the growth inhibition was 25.4% in assay [1]; -12.1% in assay [2]; 16.6% in assay [3]; 1.95% in assay [4]; 25.5% in assay [5]; 0.2% in assay [6].

Take `NC(CO)C(O)C(O)C(O)CO` (stereo unspecified): the growth inhibition was 6.8% in assay [1]; 4.5% in assay [2]; 3.35% in assay [3]; 6.7% in assay [4]; 2.35% in assay [5]; -0.45% in assay [6].

These data come from PubChem BioAssay (NCI).
